Assay outcomes deposited in PubChem by National Center for Advancing Translational Sciences (NCATS).
HT1080-NT tox: kills 2HG-producing HT-1080-NT fibrosarcoma cells; Potency, µM (highest dose often 46.1 µM), usual class: cytotoxic; HT-1080-NT fibrosarcoma viability, CellTiter-Glo ATP luminescence, 48 h; actives 1.6% (n = 360,000); AID 686970;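 note: NT is the 2HG producing partner of a matched IDH1 knockdown line; nearly all actives have a fitted effect of over 55% in size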
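750 cells/well, RPMI + 5% FBS; 2 h settle, compound pin-transfer, 48 h at 37 degrees C. CellTiter-Glo 10 min RT, luminescence. Normalized to DMSO and media-only wells.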
TDP1 cell CPT: DT40-hTDP1 cell growth loss with CPT | chicken DT40 Tdp1-/-;hTDP1 cells + 20 nM CPT, ATP luminescence, 48 h | Potency, µM (top dose mostly 46.2 µM), hits mostly inhibitors | actives 12% (n = 420,000) | AID 686979; note: nearly all actives have a fitted effect of over 55% in size
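Chicken DT40 Tdp1-/- cells complemented with human TDP1, 400 cells/well, exposed to compounds plus 20 nM camptothecin for at least 48 h at 37 C; viability read as ATP content by CellTiter-Glo luminescence.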
TDP1 cell noCPT: qHTS for Inhibitors of human tyrosyl-DNA phosphodiesterase 1 (TDP1): qHTS in cells in absence of CPT; DT40 Tdp1-/- hTDP1 cells, no CPT, ATP luminescence, 48 h; Potency, µM (highest dose often 46.2 µM), most hits filed as inhibitors; actives 15% (n = 420,000); AID 686978, 2013; note: nearly all actives have a fitted effect of over 55% in size
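Stably hTDP1-transfected Tdp1-null chicken DT40 cells were treated with library compounds minus camptothecin and grown for at least 48 hr at 37 °C, after which cellular ATP was quantified by luminescence.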
HT1080 IDH1KD tx: HT-1080 IDH1 knockdown cell toxicity (counter line); actives 2% (n = 360,000); HT-1080 IDH1 knockdown viability, ATP luminescence, 48 h; Potency, µM (doses to about 46.1 µM), usual class: cytotoxic
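HT-1080-IDH1KD cells (IDH1 knocked down), 750/well in RPMI with 5% FBS, treated with compound 48 h at 37 degrees C. Viability by CellTiter-Glo luminescence, normalised to DMSO and no-cell wells; concentration-response curves classed.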
IL1B secr inh: inhibitors of inflammasome signaling (IL-1 beta secretion); actives 4.7% (n = 360,000); activity change, % at 57.5 µM; THP-1 LPS/ATP IL-1B secretion, AlphaLISA, 16 h; hits give low values; in the data active = activity change below about -50%; inconclusive = mostly about -30% to -49%
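THP-1 cells pretreated 1 hr with compounds (up to 57.5 uM final), then stimulated with LPS (250 ng/mL final) plus ATP (1.25 mM final); secreted IL-1B measured by AlphaLISA after 16 hr, decreased signal indicating inhibition.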
Of the large screens only hits and unclear results are named; the others gave an inactive call. This is a sample that favours compounds with a hit; in the whole collection about 19% have one here. Unless noted, calls come from the whole dose curve; as a rule, active = well fitted curve in the direction sought with a large enough effect; inconclusive = small, poorly fitted or top-dose-only effect, or another doubt; inactive = no such curve, though single readings can be large; an effect the other way counts as inactive or inconclusive.

COc1ccc(S(=O)(=O)N(C(=O)C(C)C)c2ccc3oc(=O)sc3c2)cc1	HT1080-NT tox inconclusive, TDP1 cell CPT 10.3µM, TDP1 cell noCPT 16.4µM, HT1080 IDH1KD tx inconclusive
O=C(O)CCCNC(=O)CCCNC(=O)C(c1ccccc1)c1ccccc1	none
O=C(CCCCC(=O)NNC(=O)COc1ccccc1)NNC(=O)COc1ccccc1	none
Cc1cccnc1C(NC(=O)C1CCN(CCCc2ccccc2)CC1)c1ccc(F)cc1 (configuration not stated)	TDP1 cell CPT inconclusive, TDP1 cell noCPT 23.1µM
Cc1ccc(Cl)cc1N1CCN(C(=O)C2CCN(S(=O)(=O)c3cccnc3)CC2)CC1	HT1080-NT tox inconclusive, TDP1 cell CPT 2.9µM, TDP1 cell noCPT 4.6µM, HT1080 IDH1KD tx inconclusive
O=C(Sc1nnc(-c2ccccc2)o1)N1c2ccccc2Sc2ccccc21	TDP1 cell CPT 21µM, TDP1 cell noCPT 18µM
Nc1nonc1-n1nnc(C(=O)N/N=C/c2cccc(Cl)c2)c1-c1cccs1	IL1B secr inh inconclusive
CCn1ncc(S(=O)(=O)Nc2cc(Cl)ccc2C)c1C	none
CNC(=S)N1CCc2cc(OC)c(OC)cc2C1	none
COC1=CC(=O)[C@@]2([C@@H]1O)[C@@H](Cl)C[C@]13C(OC)=C(OC)C(=O)C[C@]21CCN3C	none
Cc1c(NC(=S)N/N=C/c2ccc(N(C)C)cc2)c(=O)n(-c2ccccc2)n1C	TDP1 cell CPT 16µM, TDP1 cell noCPT inconclusive
CCO[C@H]1OC(C(N)=O)=C[C@@H](C2CC2)[C@@H]1CCCO	none
CC(CC(=O)OCC(=O)Nc1ccc2[nH]c(=O)[nH]c2c1)c1ccccc1 (configuration not stated)	TDP1 cell noCPT inconclusive
COc1ccccc1NC(=S)NC1CCCC1	none
Cc1c(C(=O)Nc2cccc([N+](=O)[O-])c2)cnn1-c1ccccc1	TDP1 cell CPT inconclusive, TDP1 cell noCPT inconclusive, IL1B secr inh inconclusive
c1ccc(OCc2nnc(-c3ccccc3)o2)cc1	none
Cc1ccc(NC(=O)CN(C)C(=O)COc2cc(F)ccc2[N+](=O)[O-])cc1	none
CCC(=O)Nc1cccc(C2=NOC3(C2)C[C@@H](C(N)=O)N(C(=O)c2ccccc2C(=O)c2ccccc2)C3)c1 (some centres not stated)	none
Cc1nc(C)n(C(C)CNS(=O)(=O)c2ccc(Cl)cc2)n1 (configuration not stated)	none
CCOC(=O)c1c(N/N=C/c2ccncc2)n[nH]c1C	none
C/C(=N\Nc1nc2ccccc2[nH]1)c1ccc2c(c1)OCO2	HT1080-NT tox inconclusive, TDP1 cell CPT 14.6µM, TDP1 cell noCPT 25.9µM, HT1080 IDH1KD tx inconclusive, IL1B secr inh -83.2
COc1ccc(N2CCN(C(=O)C(=O)c3cn(CC(=O)N4CCCC4)c4ccccc34)CC2)cc1	TDP1 cell CPT 21µM, TDP1 cell noCPT inconclusive
COC(=O)C1=CN(c2cc(C)cc(C)c2)C=C(C(=O)OC)C1c1ccc(OC)c(O)c1	HT1080-NT tox inconclusive, TDP1 cell CPT inconclusive, TDP1 cell noCPT inconclusive, HT1080 IDH1KD tx inconclusive
Cc1ccc(S(=O)(=O)NC23CC4CC(CC(C4)C2)C3)cc1	TDP1 cell CPT inconclusive, TDP1 cell noCPT 21µM
O=C(NCC1CCCCC1)C1(CC2CC(c3cccc(Br)c3)=NO2)CCNCC1 (configuration not stated)	TDP1 cell CPT 16µM, TDP1 cell noCPT 16µM
Cn1cnc(S(=O)(=O)N2CCC(C(=O)NCc3ccccc3)CC2)c1	none (no result: HT1080-NT tox, HT1080 IDH1KD tx, IL1B secr inh)
COc1ccc2c(c1)nc(SCC(O)c1ccccc1)n2C (configuration not stated)	none
Nc1nonc1-n1nnc(C(=O)N/N=C/C=C/c2ccccc2)c1CSC1=NCCS1	HT1080-NT tox inconclusive, TDP1 cell CPT inconclusive, TDP1 cell noCPT inconclusive, HT1080 IDH1KD tx inconclusive, IL1B secr inh -90
CC(C)(C)N(Cc1ccc2c(c1)OCO2)C(=O)/C=C\S(=O)c1ccccc1 (configuration not stated)	TDP1 cell CPT 5.2µM, TDP1 cell noCPT 3.7µM, HT1080 IDH1KD tx 13µM, IL1B secr inh -61
CCC(Oc1ccc(C)cc1)C(=O)Nc1ccccc1C(=O)N1CCOCC1 (configuration not stated)	none
O=C1CCCN1CCCN=c1c([N+](=O)[O-])nn(-c2ccc(Cl)cc2)n1O	TDP1 cell CPT 3.26µM, TDP1 cell noCPT 6.51µM
Clc1ccccc1OCCSc1nnc(-c2cccs2)o1	none (no result: HT1080-NT tox, HT1080 IDH1KD tx, IL1B secr inh)
O=S1(=O)C[C@H](N2CCN(CC3CC3)CC2)[C@@H](COCc2ccccc2)N1	TDP1 cell CPT inconclusive, TDP1 cell noCPT inconclusive
Cc1cc(-n2c(C)cc(C(=O)CCl)c2C)no1	HT1080-NT tox 5.8µM, TDP1 cell CPT 1.16µM, TDP1 cell noCPT 0.92µM, HT1080 IDH1KD tx 7.31µM, IL1B secr inh -102.3
O=C(CSc1nc2ccccc2nc1N1CCCC1)Nc1ccc(Cl)cc1	TDP1 cell CPT inconclusive, TDP1 cell noCPT 25.9µM
CCOC(=O)c1ccc(-n2c(=S)sc3c(=O)[nH]c(C)nc32)cc1	TDP1 cell CPT inconclusive, TDP1 cell noCPT 16µM
COc1cccc(Cn2c(NCC(C)C)nc3c2c(=O)n(C)c(=O)n3C)c1	HT1080-NT tox inconclusive, TDP1 cell CPT 29µM, TDP1 cell noCPT 23µM, HT1080 IDH1KD tx inconclusive
